Screens deposited in PubChem BioAssay by National Center for Advancing Translational Sciences (NCATS).
This is a sample that favours compounds with a hit; in the whole collection about 12% have one here.
HP1b binding inh: inhibitors of HP1-beta chromodomain binding to methylated histone tails | AlphaScreen HP1-beta / biotin-H3K9me3 peptide binding | AID 540317 | P83916 | 390,000 tested, 0.56% active | Potency, µM (titrated, usually from 114 µM), for the others: at the top dose activity change, negative = inhibition, hits mostly inhibitors; also: nearly all actives have a fitted effect of over 70% in size
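Compound inhibition of the preformed complex between 50 nM HP1-beta and 50 nM biotinylated H3K9me3 peptide was read by AlphaScreen. Buffer was PBS pH 7.4 with 0.01% Tween-20. Incubations ran 30 min at room temperature, with 10 ug/mL donor/acceptor beads.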
BAZ2B block: BAZ2B (human) inhibition; Potency, µM (top dose mostly 114 µM), inactives show top-dose activity change, negative = inhibition, hits mostly inhibitors; 360,000 tested, 4.4% active; AlphaScreen BAZ2B-H3K14Ac peptide displacement; also: % is scaled to controls: 0 for no effect and ±100 for the full control effect; nearly all actives have a fitted effect of over 60% in size
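Compounds, titrated to a top concentration of 110 uM, were incubated 30 min at room temperature with preformed BAZ2B/acetyl-K14 H3 peptide complex (50 nM each). Proximity signal was measured by AlphaScreen after 20 min with beads.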
Sfp inh: Sfp phosphopantetheinyl transferase inhibition; Q9F4F7; Biochemical Sfp PPTase activity, qHTS; Potency, µM, for inactives: largest response in the series, negative = inhibition, hits mostly inhibitors; 310,000 tested, 3.5% active;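 also: the enzyme is Sfp with the accession as filed and its product quenches rhodamine fluorescence; 0% = enzyme reaction without inhibitor and -100% = no enzyme wells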
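Compounds were incubated with enzyme (final 15 nM) for 15 min at room temperature before substrate addition started the reaction. Fluorescence at 525 nm excitation, 598 nm emission was recorded immediately and after 30 minutes.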
JMJD2A Tudor: JMJD2A Tudor domain (human) inhibition. O75164. AlphaScreen JMJD2A-Tudor / H3K4me3 peptide binding. Potency, µM (top dose mostly 114 µM), without a hit: at the highest dose activity change, negative = inhibition, hits mostly inhibitors. 390,000 tested, 4.4% active; also: % is scaled to controls: 0 for no effect and ±100 for the full control effect; nearly all actives have a fitted effect of over 50% in size
Target sequence (O75164 whole entry, looked up, the tested form may be a part): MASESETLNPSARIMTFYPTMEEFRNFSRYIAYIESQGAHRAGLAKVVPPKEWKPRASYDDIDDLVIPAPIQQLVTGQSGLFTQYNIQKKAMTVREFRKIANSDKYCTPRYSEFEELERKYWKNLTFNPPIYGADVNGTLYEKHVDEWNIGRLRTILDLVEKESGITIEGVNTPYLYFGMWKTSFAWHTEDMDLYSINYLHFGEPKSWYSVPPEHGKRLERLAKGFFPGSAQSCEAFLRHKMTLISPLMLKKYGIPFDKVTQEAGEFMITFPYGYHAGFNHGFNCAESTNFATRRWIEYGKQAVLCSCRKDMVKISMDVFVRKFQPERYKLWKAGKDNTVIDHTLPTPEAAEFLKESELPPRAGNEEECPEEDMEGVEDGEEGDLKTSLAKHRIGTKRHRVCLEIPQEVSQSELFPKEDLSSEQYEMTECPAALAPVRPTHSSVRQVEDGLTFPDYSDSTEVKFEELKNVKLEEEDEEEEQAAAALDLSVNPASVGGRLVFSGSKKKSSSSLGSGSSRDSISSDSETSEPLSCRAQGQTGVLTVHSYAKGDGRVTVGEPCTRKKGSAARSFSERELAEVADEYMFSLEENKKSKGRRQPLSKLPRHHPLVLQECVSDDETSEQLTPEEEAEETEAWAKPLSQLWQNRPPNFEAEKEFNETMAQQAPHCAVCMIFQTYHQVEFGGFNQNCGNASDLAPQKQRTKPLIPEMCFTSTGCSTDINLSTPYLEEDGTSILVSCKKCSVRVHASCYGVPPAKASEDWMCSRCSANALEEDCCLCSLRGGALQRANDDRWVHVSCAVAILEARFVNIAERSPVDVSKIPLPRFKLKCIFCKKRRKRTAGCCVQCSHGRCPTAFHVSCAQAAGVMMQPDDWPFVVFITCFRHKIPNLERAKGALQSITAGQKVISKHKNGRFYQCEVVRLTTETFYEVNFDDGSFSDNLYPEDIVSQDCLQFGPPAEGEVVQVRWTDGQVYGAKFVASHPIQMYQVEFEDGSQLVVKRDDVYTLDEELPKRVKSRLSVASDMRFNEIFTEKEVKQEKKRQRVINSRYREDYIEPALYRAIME
G9a block: blocks human histone lysine methyltransferase G9a; Q96KQ7; G9a H3K9 monomethylation, AlphaScreen, 2 h; Potency, µM (series often up to 102 µM), for the others: at the highest dose activity, negative = inhibition, usual class: inhibitors; 350,000 tested, 8.8% active; AID 504332; also: % is scaled to controls: 0 for no effect and ±100 for the full control effect; nearly all actives have a fitted effect of over 75% in size
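AlphaScreen read-out: biotin-H3K9 peptide (500 nM) methylation by 20 nM enzyme with 20 uM SAM, 2 h at room temperature after 15 min compound preincubation; anti-monomethyl H3K9 antibody plus donor/acceptor beads, 10 min dark.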
L3MBTL1 block: inhibitors of human L3MBTL1; Q9Y468; AlphaScreen L3MBTL1–H3K9me1 peptide binding; Potency, µM (highest dose often 57.1 µM), for the others: at the highest dose activity, negative = inhibition, usual class: inhibitors; 230,000 tested, 0.66% active; AID 485360; also: % is scaled to controls: 0 for no effect and ±100 for the full control effect; nearly all actives have a fitted effect of over 60% in size
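Read-out is AlphaScreen signal from streptavidin donor and nickel chelate acceptor beads (10 ug/mL final each) bridging L3MBTL1 (50 nM) and biotinylated K9-monomethylated H3(1-15) peptide (75 nM), after 30 min compound exposure at room temperature.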
The depositor's hits bear a star; ? = inconclusive; / = not tested or not shown; ! = not active in a repeat; [ ] = remark or other dose. Calls follow the shape of the dose curve; as a rule, active = well fitted curve in the direction sought with a large enough effect; inconclusive = small, poorly fitted or top-dose-only effect, or another doubt; inactive = no such curve, though single readings can be large; an effect the other way counts as inactive or inconclusive. Potency is read from the fitted curve at half-maximal effect.

SMILES	HP1b binding inh	BAZ2B block	Sfp inh	JMJD2A Tudor	G9a block	L3MBTL1 block
COc1ccc(-c2nc(CN3C(=O)CN=C(c4ccccc4)c4cc(Cl)ccc43)c(C)o2)cc1	43%	-10%	/	4%	-35%[59 µM]	/
CC1C(=O)OC2C(O)C34C5OC(=O)[C@@]3(OC3OC(=O)[C@H](O)[C@]34C(C(C)(C)C)C5O)[C@]12O (some centres not stated)	/	/	4%	/	-11%[2.33 µM]	/
O=[N+]([O-])/C=C/c1c(Cl)cccc1Cl	3%	/	/	40µM*	/	/
COc1ccc(CCN2CCC(CNC(=O)c3cnn(-c4ccc(C)cc4)c3C3CCN(C(=O)OC(C)(C)C)CC3)CC2)cc1	6%	?	/	?	-20%[59 µM]	/
C[C@H](N)Cc1cccc(C(F)(F)F)c1	/	/	/	/	30µM*	/
C=CCN1CC[C@]23c4c5ccc(O)c4OC2[C@H](O)CC[C@@]3(O)[C@H]1C5 (some centres not stated)	17%	/	/	-12%	/	2%
CCC(=O)N1CC(=O)Nc2ccc(C)cc2C1c1ccc(F)cc1 (configuration not stated)	25%	-5%	/	-6%	-15%[59 µM]	/
C(#CCN1CCCCC1)COCc1ccccc1	49%	-14%	5%	-5%	/	-4%
O=C(O)Cn1cc(/C=C2\C(=O)NC(=O)N(c3ccc(F)cc3)C2=O)c2ccccc21	/	-23%	-4%	/	50µM*	3%
Cn1cccc1/C=C1\C(=O)NC(=O)N(Cc2ccccc2Cl)C1=O	3%	/	-15%	?	45µM*	/
CC1CCN(C(=O)c2ncn(C)c2C(=O)N2CCC(C)CC2)CC1	13%	/	/	22µM*	/	13%
Cc1cc(NC(=O)c2cc(-c3cccc(Cl)c3)on2)nn1Cc1ccc(Cl)cc1	27%	?	/	7%	?	/
S=C(c1ccc(Cl)cc1)N1CCOCC1	-32%	-2%	40µM*	-21%	11µM*	1%
COc1ccc2c(c1)CC[C@@H]1[C@@H]2CC[C@]2(C)[C@@H](NCCCCCCN3C(=O)C=CC3=O)CC[C@@H]12	/	/	16%	/	10%[59 µM]	/
CCN(CC)C(=O)c1c(C)[nH]c(=S)c(C#N)c1-c1ccco1	-17%	-34%	1µM*	7.9µM*	3.2µM*	/
CCCCCn1c(N)c(C(=O)NCCN2CCOCC2)c2nc3ccccc3nc21	91%	-3%	-27%	42%	7%[59 µM]	40%
O=C(O)c1ccc(-n2c(O)c(/C=C3\C=Nc4ccccc43)c(=O)[nH]c2=O)cc1	5%	-16%	-4%	-12%	45µM*	/
COc1cc2c(cc1OC)C(C(=O)N1CCC3(CC1)OCCO3)C(c1ccccc1F)N(C)C2=O (configuration not stated)	20%	3%	-2%	3%[57.1 µM]	0.79µM*	4%
C=CCN1CCC23c4c5ccc(O)c4OC2/C(=N/N=C2\CCC4(O)C6Cc7ccc(O)c8c7C4(CCN6CC=C)C2O8)CCC3(O)C1C5 (configuration not stated)	/	/	-9%	/	25µM*	/
O=C1CC(=O)N(c2ccc(Cl)cc2Cl)C(=O)N1	2%	-1%	2%	-26%	45µM*	-1%
COc1ccc(CCNCc2ccc(SC)cc2)cc1	2%	-3%	7%	-11%	/	1%
Cc1[nH]c2ccc(OC(F)(F)F)cc2c1CCNCc1cccc([N+](=O)[O-])c1	?	50µM*	-17%	7.1µM*	50µM*	/
CN1C(=O)C(=Cc2cccnc2)C(=O)N(C)C1=O	13%	-5%	40µM*	-8%	/	5%
COC12C(COC(N)=O)C3=C(C(=O)C(C)=C(N)C3=O)N1CC1C2N1C (configuration not stated)	31%	-33%	-11%	?	50µM*	/
[O]=[Cr](=[O])([OH])[O][Cr](=[O])(=[O])[OH]	/	/	4%	/	1%[59 µM]	/
SMILES	HP1b binding inh	BAZ2B block	Sfp inh	JMJD2A Tudor	G9a block	L3MBTL1 block
O=C1CN=C(c2ccccc2Cl)c2cc(Cl)ccc2N1Cc1cccc(Cl)c1	18%	-23%	/	-16%	-19%[59 µM]	/
CC(C)=CCCC1(C)C=Cc2c(O)c3c(c(CC=C(C)C)c2O1)OC12C(=CC4CC1C(C)(C)OC2(C/C=C(/C)C(=O)O)C4=O)C3=O (configuration not stated)	/	/	-88%	/	-39%[2.33 µM]	/
CN1CC(C(=O)c2cccs2)C(c2ccc(Cl)cc2)C1 (configuration not stated)	6%	-12%	17%	-20%	-35%	/
Nc1ccc(Br)cc1	4%	/	/	-9%	/	/
CC[C@@]1(O)C(=O)OCc2c1cc1n(c2=O)Cc2cc3c(O)cccc3nc2-1	/	/	?	/	2.5µM*	/
Nc1c(C(=O)NCc2ccco2)c2nc3ccccc3nc2n1CCN1CCOCC1	59%	8%	?	-10%	50µM*	/
CNC(=O)OCCc1n(C)cc[n+]1C	10%	0%	-6%	-17%	14µM*	9%
O=c1c2ccccc2[nH]c(=S)n1-c1ccc2c(c1)OCO2	44%	-5%	20%	-2%	20%[59 µM]	-6%
CN(C)C(=O)OCc1n(C)cc[n+]1C	20%	9%	-5%	-10%	2%[59 µM]	-3%
CC(C)C[C@H](NC(=O)[C@H](CC(C)C)NC(=O)[C@H](Cc1ccccc1)NC(=O)[C@@H](N)Cc1ccc(O)cc1)C(=O)N[C@@H](CCCN=C(N)N)C(=O)N[C@@H](CC(N)=O)C(=O)N1CCC[C@H]1C(=O)O	/	/	8%	/	/	/
Cc1o[nH]c(=O)c1C[C@@H](N)C(=O)O	12%	/	79µM*!	?	/	/
C[C@@H]1C(=O)O[C@H]2CC34[C@H]5C[C@@H](C(C)(C)C)[C@]36[C@@H](OC(=O)[C@@H]6O)O[C@@]4(C(=O)O5)[C@]21O (some centres not stated)	22%	35%	/	-12%	28%[12.7 µM]	5%
CCn1c(NN=O)nc2ccccc21	-21%	56µM*	50µM*	89µM*	?	?
CN1CCN(c2csc3ccc(F)cc3c2=O)CC1	22%[57 µM]	-23%	/	-19%	-3%[59 µM]	/
O=[N+]([O-])c1ccc(O[C@@H]2O[C@H](CO)[C@@H](O)[C@H](O)[C@H]2F)c([N+](=O)[O-])c1	/	/	/	/	24µM*!	/
C[C@H](NC(C)(C)C)C(=O)c1cccc(Cl)c1	/	/	30%	/	?	/
Cc1c(C(=O)NCCC2=CCCCC2)oc2ccc(S(=O)(=O)N3CCC4(CC3)OCCO4)cc12	22%	3%	1%	-20%	50µM*	-4%
